# Measured values published in the supplement of paper PMC6411743.
# ± gives the standard deviation of the averaged measurements. Of roughly 5,400 targets only a part is listed; those with the largest changes were picked by preference.
# Compound: Nc1nc2c(ncn2[C@@H]2O[C@H](COP(=O)(O)OP(=O)(O)OP(=O)(O)O)[C@@H](O)[C@H]2O)c(=O)[nH]1 [guanosine triphosphate]
# Assay: NP40-soluble protein abundance relative to vehicle (solubility fold change) (ratio); higher = more soluble protein in presence of GTP
# Outline: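 Values are fold changes against the detergent-processed vehicle, based on vsn-normalised intensities. Jurkat crude lysate was treated at eight concentrations from 0.1 to 10 mM (10 min at room temperature, then 3 min at 37 °C), solubilised with 0.8% NP40 and benzonase, ultracentrifuged and analysed by TMT-labelled LC-MS/MS over three independent experiments.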
# Chain of UniProt Q13573 (Q13573 whole entry): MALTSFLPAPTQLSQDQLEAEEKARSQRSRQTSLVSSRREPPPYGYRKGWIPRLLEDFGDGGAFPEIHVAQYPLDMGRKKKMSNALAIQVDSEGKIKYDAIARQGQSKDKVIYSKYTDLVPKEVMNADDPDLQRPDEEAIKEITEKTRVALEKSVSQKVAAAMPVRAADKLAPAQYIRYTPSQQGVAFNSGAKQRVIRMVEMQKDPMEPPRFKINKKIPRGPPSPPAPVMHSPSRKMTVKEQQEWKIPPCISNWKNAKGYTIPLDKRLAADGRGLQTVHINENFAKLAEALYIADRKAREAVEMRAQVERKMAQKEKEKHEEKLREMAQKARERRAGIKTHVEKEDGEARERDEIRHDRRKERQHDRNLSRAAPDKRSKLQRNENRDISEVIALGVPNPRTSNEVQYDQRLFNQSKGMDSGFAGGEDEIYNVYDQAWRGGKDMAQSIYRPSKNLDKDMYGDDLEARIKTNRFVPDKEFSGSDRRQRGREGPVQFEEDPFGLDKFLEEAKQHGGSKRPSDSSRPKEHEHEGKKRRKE
# Chain of UniProt Q6ZNB6 (Q6ZNB6 whole entry): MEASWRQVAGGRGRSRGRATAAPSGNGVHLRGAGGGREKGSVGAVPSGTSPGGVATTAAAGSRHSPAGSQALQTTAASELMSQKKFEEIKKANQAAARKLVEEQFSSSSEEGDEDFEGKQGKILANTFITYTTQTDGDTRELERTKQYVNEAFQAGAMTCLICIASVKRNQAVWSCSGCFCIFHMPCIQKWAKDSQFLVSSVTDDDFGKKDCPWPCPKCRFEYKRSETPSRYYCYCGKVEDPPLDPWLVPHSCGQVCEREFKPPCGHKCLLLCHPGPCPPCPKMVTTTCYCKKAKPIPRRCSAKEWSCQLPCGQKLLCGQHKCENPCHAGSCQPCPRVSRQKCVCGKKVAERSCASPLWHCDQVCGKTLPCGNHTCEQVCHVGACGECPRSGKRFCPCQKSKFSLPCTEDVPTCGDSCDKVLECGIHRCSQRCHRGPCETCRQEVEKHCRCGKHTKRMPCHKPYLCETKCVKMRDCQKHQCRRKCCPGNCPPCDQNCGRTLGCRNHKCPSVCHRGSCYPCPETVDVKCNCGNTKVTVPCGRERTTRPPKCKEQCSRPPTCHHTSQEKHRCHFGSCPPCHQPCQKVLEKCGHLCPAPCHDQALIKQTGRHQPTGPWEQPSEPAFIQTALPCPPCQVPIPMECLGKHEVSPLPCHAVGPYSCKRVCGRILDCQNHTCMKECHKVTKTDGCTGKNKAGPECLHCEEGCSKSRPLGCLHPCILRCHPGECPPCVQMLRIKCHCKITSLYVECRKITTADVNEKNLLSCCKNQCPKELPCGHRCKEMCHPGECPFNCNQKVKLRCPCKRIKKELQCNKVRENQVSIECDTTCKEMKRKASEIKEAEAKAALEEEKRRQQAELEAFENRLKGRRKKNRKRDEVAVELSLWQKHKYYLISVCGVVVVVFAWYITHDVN
# Chain of UniProt Q8N766 (Q8N766 whole entry): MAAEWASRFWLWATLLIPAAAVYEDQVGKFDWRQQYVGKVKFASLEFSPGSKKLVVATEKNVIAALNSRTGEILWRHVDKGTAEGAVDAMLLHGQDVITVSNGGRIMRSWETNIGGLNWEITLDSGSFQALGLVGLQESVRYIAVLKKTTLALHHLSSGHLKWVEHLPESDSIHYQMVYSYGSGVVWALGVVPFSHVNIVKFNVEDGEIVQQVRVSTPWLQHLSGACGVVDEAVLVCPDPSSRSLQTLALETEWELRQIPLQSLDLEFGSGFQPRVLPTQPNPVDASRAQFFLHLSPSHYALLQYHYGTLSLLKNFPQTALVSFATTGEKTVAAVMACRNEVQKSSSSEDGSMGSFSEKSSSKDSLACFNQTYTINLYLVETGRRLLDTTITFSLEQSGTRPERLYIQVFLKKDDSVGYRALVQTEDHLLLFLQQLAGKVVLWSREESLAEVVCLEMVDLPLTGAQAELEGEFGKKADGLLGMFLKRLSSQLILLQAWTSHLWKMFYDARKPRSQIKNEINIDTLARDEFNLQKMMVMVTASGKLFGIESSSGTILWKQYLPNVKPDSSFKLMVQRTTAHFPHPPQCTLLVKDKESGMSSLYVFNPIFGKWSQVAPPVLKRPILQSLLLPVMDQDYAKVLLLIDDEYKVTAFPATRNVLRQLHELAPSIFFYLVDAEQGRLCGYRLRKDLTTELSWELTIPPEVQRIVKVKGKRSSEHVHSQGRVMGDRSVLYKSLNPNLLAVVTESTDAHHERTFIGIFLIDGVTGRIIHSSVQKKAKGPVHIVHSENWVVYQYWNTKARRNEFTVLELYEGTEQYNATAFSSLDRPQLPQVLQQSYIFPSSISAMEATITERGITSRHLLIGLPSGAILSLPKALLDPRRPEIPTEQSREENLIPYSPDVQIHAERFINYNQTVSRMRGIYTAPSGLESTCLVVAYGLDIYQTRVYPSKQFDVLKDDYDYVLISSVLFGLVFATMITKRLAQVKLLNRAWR
# Chain of UniProt Q8NB16 (Q8NB16 whole entry): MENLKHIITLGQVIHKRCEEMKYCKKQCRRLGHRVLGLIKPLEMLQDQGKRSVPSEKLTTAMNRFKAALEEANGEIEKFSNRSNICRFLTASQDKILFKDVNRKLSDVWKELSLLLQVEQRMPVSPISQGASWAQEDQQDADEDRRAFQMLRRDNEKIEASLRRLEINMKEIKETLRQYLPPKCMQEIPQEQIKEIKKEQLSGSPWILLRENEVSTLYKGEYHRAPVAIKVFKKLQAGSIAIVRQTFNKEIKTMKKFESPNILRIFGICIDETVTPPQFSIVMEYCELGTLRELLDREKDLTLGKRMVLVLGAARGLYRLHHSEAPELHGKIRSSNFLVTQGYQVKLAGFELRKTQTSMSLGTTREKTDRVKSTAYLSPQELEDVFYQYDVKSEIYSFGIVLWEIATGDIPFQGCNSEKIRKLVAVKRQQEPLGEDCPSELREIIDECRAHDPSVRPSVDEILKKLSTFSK
# Chain of UniProt P61962 (P61962 whole entry): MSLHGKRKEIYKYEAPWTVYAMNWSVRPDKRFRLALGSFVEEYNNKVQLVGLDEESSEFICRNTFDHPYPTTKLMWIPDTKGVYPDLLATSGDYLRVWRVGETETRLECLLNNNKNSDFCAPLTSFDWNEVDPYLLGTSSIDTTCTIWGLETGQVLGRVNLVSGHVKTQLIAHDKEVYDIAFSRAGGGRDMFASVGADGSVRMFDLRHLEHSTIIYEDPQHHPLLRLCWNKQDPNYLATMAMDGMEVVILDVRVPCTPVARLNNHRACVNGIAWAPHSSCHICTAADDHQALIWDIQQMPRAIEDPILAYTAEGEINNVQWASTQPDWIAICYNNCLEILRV
# Chain of UniProt Q13151 (Q13151 whole entry): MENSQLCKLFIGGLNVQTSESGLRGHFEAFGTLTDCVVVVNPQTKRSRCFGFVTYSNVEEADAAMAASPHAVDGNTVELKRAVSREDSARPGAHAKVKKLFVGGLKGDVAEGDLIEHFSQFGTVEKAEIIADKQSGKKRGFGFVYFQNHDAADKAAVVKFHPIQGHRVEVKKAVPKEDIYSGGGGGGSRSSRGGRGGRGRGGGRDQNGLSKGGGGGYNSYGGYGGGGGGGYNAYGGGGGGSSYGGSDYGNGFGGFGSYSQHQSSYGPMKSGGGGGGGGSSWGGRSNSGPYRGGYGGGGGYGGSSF
# Chain of UniProt Q16864 (Q16864 whole entry): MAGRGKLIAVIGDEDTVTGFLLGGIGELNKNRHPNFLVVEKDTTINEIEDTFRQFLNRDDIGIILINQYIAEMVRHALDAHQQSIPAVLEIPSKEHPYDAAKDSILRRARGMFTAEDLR
# Chain of UniProt P55072 (P55072 whole entry, looked up): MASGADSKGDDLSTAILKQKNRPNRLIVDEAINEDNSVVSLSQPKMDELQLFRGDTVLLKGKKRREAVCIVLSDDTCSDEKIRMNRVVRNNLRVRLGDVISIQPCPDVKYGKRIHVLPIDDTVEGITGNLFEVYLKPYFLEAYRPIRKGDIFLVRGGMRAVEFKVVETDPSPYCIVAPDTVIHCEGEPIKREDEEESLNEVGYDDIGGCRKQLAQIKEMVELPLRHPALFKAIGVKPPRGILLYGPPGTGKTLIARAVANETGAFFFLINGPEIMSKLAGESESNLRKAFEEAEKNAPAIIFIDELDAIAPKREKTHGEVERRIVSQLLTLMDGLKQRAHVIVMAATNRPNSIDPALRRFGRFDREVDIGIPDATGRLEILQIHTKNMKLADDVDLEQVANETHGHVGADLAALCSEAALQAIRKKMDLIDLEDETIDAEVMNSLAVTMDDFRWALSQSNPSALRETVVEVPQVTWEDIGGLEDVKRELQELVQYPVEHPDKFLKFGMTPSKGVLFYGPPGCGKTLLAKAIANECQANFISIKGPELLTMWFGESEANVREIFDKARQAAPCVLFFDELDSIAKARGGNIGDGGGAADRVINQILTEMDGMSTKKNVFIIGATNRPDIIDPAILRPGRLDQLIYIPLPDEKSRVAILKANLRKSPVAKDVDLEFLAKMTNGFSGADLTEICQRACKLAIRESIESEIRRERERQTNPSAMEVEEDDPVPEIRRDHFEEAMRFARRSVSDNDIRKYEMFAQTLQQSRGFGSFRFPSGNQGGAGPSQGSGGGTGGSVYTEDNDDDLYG
# Chain of UniProt Q86Y37 (Q86Y37 whole entry): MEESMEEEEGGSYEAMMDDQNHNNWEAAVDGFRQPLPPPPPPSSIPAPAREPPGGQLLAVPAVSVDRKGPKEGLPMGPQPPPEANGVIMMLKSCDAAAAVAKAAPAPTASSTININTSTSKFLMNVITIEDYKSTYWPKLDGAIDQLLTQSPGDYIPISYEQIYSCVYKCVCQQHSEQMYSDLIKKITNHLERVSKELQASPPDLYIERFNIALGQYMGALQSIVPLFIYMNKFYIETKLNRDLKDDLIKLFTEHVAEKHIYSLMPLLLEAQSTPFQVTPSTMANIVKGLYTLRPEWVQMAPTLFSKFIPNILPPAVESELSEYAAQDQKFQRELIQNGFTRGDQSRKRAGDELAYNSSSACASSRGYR
# Chain of UniProt P84090 (P84090 whole entry, looked up): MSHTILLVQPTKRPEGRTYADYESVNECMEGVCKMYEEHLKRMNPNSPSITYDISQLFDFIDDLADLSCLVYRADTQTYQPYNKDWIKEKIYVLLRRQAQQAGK
Target,NP40-soluble protein abundance (concentration: 0.1mM),NP40-soluble protein abundance (concentration: 0.5mM),NP40-soluble protein abundance (concentration: 1mM),NP40-soluble protein abundance (concentration: 2mM),NP40-soluble protein abundance (concentration: 4mM),NP40-soluble protein abundance (concentration: 6mM),NP40-soluble protein abundance (concentration: 8mM),NP40-soluble protein abundance (concentration: 10mM)
UniProt P62277,0.945 ± 0.11,0.964 ± 0.11,1.03 ± 0.22,1.02 ± 0.3,0.802 ± 0.25,0.796 ± 0.27,0.626 ± 0.17,0.816 ± 0.29
Q5VWV2|Q8TEW0|Q8TEW0-11|Q8TEW0-2|Q8TEW0-4|Q8TEW0-5|Q8TEW0-8 (UniProt Q8TEW0),1.02 ± 0.11,1.02 ± 0.084,1.05 ± 0.098,1.07 ± 0.089,1.17 ± 0.14,1.15 ± 0.14,1.2 ± 0.14,1.19 ± 0.1
UniProt Q12802|Q12802-2|Q12802-4,0.99 ± 0.12,1.01 ± 0.092,1.01 ± 0.099,1 ± 0.12,0.977 ± 0.11,1.04 ± 0.11,1.02 ± 0.1,1.02 ± 0.084
GALNT2 (UniProt Q10471),1.02 ± 0.025,0.97 ± 0.021,0.9568 ± 0.0034,0.917 ± 0.014,0.928 ± 0.022,0.901 ± 0.012,0.927 ± 0.046,0.861 ± 0.052
UniProt Q86Y37|Q86Y37-4,0.963 ± 0.063,0.923 ± 0.074,0.9527 ± 0.0029,0.9274 ± 0.0067,0.907 ± 0.091,0.905 ± 0.048,0.87 ± 0.057,0.889 ± 0.054
UniProt Q14156|Q14156-3,1.13 ± 0.049,1.105 ± 0.011,1.09 ± 0.11,1.1 ± 0.021,1.21 ± 0.11,1.1 ± 0.16,1.0338 ± 0.00078,1.01 ± 0.013
UniProt Q86V81,0.939 ± 0.019,0.943 ± 0.079,1.12 ± 0.036,1.25 ± 0.097,1.5 ± 0.047,1.73 ± 0.054,1.95 ± 0.1,2.52 ± 0.13
RDH11 (UniProt Q8TC12),1 ± 0.014,0.985 ± 0.024,0.911 ± 0.034,0.895 ± 0.051,0.867 ± 0.048,0.88 ± 0.015,0.824 ± 0.084,0.782 ± 0.082
UniProt P61981,0.845 ± 0.11,0.811 ± 0.067,1.01 ± 0.14,0.987 ± 0.076,0.942 ± 0.075,0.968 ± 0.12,0.912 ± 0.15,1.05 ± 0.16
UniProt Q8N3X1|Q8N3X1-2,1.05 ± 0.043,1.01 ± 0.076,1.09 ± 0.022,1.27 ± 0.017,1.39 ± 0.024,1.64 ± 0.031,1.77 ± 0.15,2.04 ± 0.24
UniProt Q8N766|Q8N766-2|Q8N766-3|Q8N766-4,1.01 ± 0.055,1.03 ± 0.1,0.938 ± 0.046,0.964 ± 0.12,0.951 ± 0.098,0.926 ± 0.093,0.901 ± 0.015,0.897 ± 0.063
UniProt P84090,1.06 ± 0.1,1.02 ± 0.06,1.26 ± 0.18,1.34 ± 0.11,1.42 ± 0.16,1.54 ± 0.1,1.65 ± 0.14,1.95 ± 0.38
UniProt P55072,0.982 ± 0.03,1.05 ± 0.064,0.999 ± 0.073,1.02 ± 0.12,1.03 ± 0.11,1.03 ± 0.14,1 ± 0.1,1 ± 0.11
NFXL1 (UniProt Q6ZNB6),1.04 ± 0.079,1.09 ± 0.1,1.05 ± 0.091,1.11 ± 0.067,1.13 ± 0.12,1.16 ± 0.13,1.12 ± 0.12,1.15 ± 0.11
UniProt Q16864|Q16864-2,0.906 ± 0.02,0.931 ± 0.05,1.032 ± 0.01,1.04 ± 0.067,0.999 ± 0.061,1.02 ± 0.034,0.992 ± 0.073,1.02 ± 0.027
CUL4A (UniProt Q13619),1.07 ± 0.041,1.09 ± 0.077,1.02 ± 0.045,1.03 ± 0.11,0.989 ± 0.09,0.987 ± 0.076,0.987 ± 0.061,0.934 ± 0.042
UniProt P62805,0.891 ± 0.063,0.855 ± 0.058,0.972 ± 0.027,0.963 ± 0.053,1.08 ± 0.048,1.22 ± 0.054,1.2 ± 0.067,1.76 ± 0.14
UniProt Q15424|Q15424-3|Q15424-4,0.958 ± 0.048,0.938 ± 0.052,1.04 ± 0.039,1.09 ± 0.081,1.19 ± 0.066,1.25 ± 0.041,1.38 ± 0.083,1.44 ± 0.083
UniProt P61962,1.02 ± 0.081,1.08 ± 0.089,0.988 ± 0.07,1.04 ± 0.1,1.02 ± 0.057,1.01 ± 0.092,0.946 ± 0.021,0.964 ± 0.03
SNW1 (UniProt Q13573),0.96 ± 0.049,0.94 ± 0.064,0.97 ± 0.028,0.94 ± 0.071,0.942 ± 0.063,0.959 ± 0.041,1.01 ± 0.046,1.03 ± 0.051
C15orf40 (UniProt Q8WUR7),1.02 ± 0.1,1.02 ± 0.084,1.03 ± 0.034,1.05 ± 0.12,1.04 ± 0.13,1.01 ± 0.097,1.11 ± 0.061,1.17 ± 0.12
EXOSC7 (UniProt Q15024),1.09 ± 0.084,1.01 ± 0.071,1.06 ± 0.086,1.11 ± 0.12,1.26 ± 0.13,1.17 ± 0.12,1.22 ± 0.077,1.18 ± 0.061
UniProt P62195,1.03 ± 0.069,1.08 ± 0.12,1.04 ± 0.14,1.07 ± 0.17,1.06 ± 0.15,1.08 ± 0.19,1.06 ± 0.16,0.977 ± 0.15
MLKL (UniProt Q8NB16),0.98 ± 0.044,0.962 ± 0.052,0.896 ± 0.062,0.908 ± 0.035,0.873 ± 0.047,0.874 ± 0.032,0.868 ± 0.045,0.837 ± 0.024
UniProt Q6UXH1|Q6UXH1-4|Q6UXH1-5|Q6UXH1-6,0.968 ± 0.018,0.941 ± 0.046,1.03 ± 0.09,0.959 ± 0.093,0.935 ± 0.096,0.959 ± 0.12,0.95 ± 0.061,0.956 ± 0.088
CHMP7 (UniProt Q8WUX9),0.945 ± 0.058,0.935 ± 0.087,0.973 ± 0.085,0.92 ± 0.11,0.884 ± 0.074,0.9 ± 0.045,0.912 ± 0.1,0.889 ± 0.084
UniProt Q8IX12|Q8IX12-2,0.993 ± 0.042,0.985 ± 0.027,1.004 ± 0.0041,0.996 ± 0.03,1.08 ± 0.056,1.12 ± 0.06,1.17 ± 0.077,1.14 ± 0.059
HNRNPA0 (UniProt Q13151),0.975 ± 0.038,1 ± 0.024,1 ± 0.038,0.989 ± 0.05,0.967 ± 0.035,1 ± 0.046,1.01 ± 0.052,0.986 ± 0.058
UniProt Q16643|Q16643-2|Q16643-3,0.894 ± 0.061,0.888 ± 0.11,0.903 ± 0.11,0.905 ± 0.11,1.08 ± 0.1,1.24 ± 0.11,1.52 ± 0.15,1.81 ± 0.12
